Bioassay records: PubChem BioAssay, several laboratories
An excerpt weighted towards active compounds, which were near 3.7% of everything screened.
NALP3 yeast inh: inhibitors of NALP3 inflammasome in yeast | AID 2825 | Yeast reconstituted NLRP3/ASC/caspase-1, beta-gal luminescence, 24 h | inhibition, % at 10 µM | 330,000 tested, 0.39% active;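 active = inhibition of 50% or more; inactive = inhibition below 50%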;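 also: plate controls were induced DMSO wells for no effect and uninduced yeast grown without galactose for full effect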
tim23-1 inh: growth inhibitors of tim23-1 mutant yeast | AID 463212 | S. cerevisiae tim23-1 growth, BacTiter-Glo luminescence, 24 h | inhibition, % at 20 µM | 330,000 tested, 1.3% active;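 active = growth inhibition of the mutant yeast at or above 50%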;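 also: temperature-sensitive mutant grown at 25 °C; plate controls were DMSO-treated mutant yeast for no effect and medium wells lacking yeast for full effect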
tim10-1 inh: growth inhibitors of tim10-1 mutant yeast | 330,000 tested, 2.2% active | inhibition, % at 20 µM | AID 463190 | S. cerevisiae tim10-1 ts strain growth, BacTiter-Glo, 24 h;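 active = inhibition of at least 40%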;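 also: mutant grown at 25 °C; 0% = DMSO wells with yeast and 100% = wells holding no yeast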
TIM10 inh: TIM10 yeast growth inhibition. S. cerevisiae TIM10 strain growth, BacTiter-Glo luminescence, 24 h. inhibition, % at 10 µM. 330,000 tested, 1.4% active;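 active = inhibition of 40% or more at the single tested concentration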;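 also: wild-type TIM10 isogenic control strain grown at permissive 25 °C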
PfHsp90 yeast 2: reduces growth (ATP signal) of yeast expressing P. falciparum Hsp90. S. cerevisiae expressing PfHsp90, BacTiter-Glo ATP, 48 h; yeast lacking PDR1 and PDR3 efflux regulators. inhibition, % at 9.4 µM. 310,000 tested, 0.32% active. AID 504621;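 active = every replicate shows inhibition above about 80%, whatever the replicate mean, limit read from the data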;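 also: 0% = DMSO neutral controls and 100% = 20 µM radicicol positive controls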
tim10-1 confirm: confirmation of tim10-1 mutant yeast growth inhibitors | S. cerevisiae tim10-1 ts strain growth, BacTiter-Glo, 24 h | inhibition, % at 20 µM | shares compounds with tim10-1 inh | 7,400 tested, 56% active;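 active = inhibition of yeast growth at or above a set limit in either of two repeat tests at 20 µM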;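 also: tim10-1 mutant grown at permissive 25 °C to find synthetic lethal compounds; 0% = DMSO yeast wells and 100% = medium wells without yeast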
* hit, by the source's call; . = not tested or not shown.

SMILES	NALP3 yeast inh	tim23-1 inh	tim10-1 inh	TIM10 inh	PfHsp90 yeast 2	tim10-1 confirm
O=C(N/N=C/c1ccc[nH]1)c1ccccc1OCc1ccccc1Cl	13.2	44.7	27.6	18.2	0.2	.
COc1cc(/C=C/c2cc(C(=O)O)c3ccccc3n2)cc(OC)c1O	14.1	24.7	20.7	25.4	16.1	.
CN(CCO)c1c2c(nc3cc(-c4cccc(F)c4)nn13)CCCC2	13.6	41.0	26.6	25.6	15.3	.
CCc1ccc(-c2cc(C)no2)cc1S(=O)(=O)NCc1ccccc1OC	7.5	30.2	40.6*	-4.9	17.8	6.7
COc1ccc2nc(N3CCCCC3)c(/C=C3\SC(=S)NC3=O)cc2c1	24.6	28.4	22.4	22.0	13.0	.
Cc1ccc(S(=O)(=O)Nc2ccc(Nc3ccccc3)cc2)cc1	20.1	42.2	42.5*	15.8	17.4	23.9
CCN(CC)S(=O)(=O)c1cc(OC)c(C)cc1C	34.8	3.2	-8.8	-18.5	25.8	.
CCN1CCN(CC(=O)Nc2ccc(N(C)C)cc2)CC1	-2.4	-9.1	-5.2	-9.0	-10.8	.
CCOc1ccc2nc(SC3CC(=O)N(c4ccc(OC)cc4)C3=O)sc2c1 (stereo unspecified)	5.7	19.1	14.2	13.6	.	.
Cc1ccc(-c2nn3c(C)nnc3c3ccccc23)cc1S(=O)(=O)N1CCN(CCO)CC1	23.2	16.2	44.3*	6.4	2.9	6.7
CC1=Nc2ccccc2/C1=C\c1nc(-c2ccc(F)cc2)oc1O	7.0	24.2	52.9*	38.6	-25.1	28.9
Cc1cc(/C=C(\C#N)C(=O)NC2CC2)c(C)[nH]1	5.7	1.7	2.1	-2.1	-1.5	.
COc1ccc(C(=O)C2CCCN(C(=O)c3cccc(Cl)c3F)C2)cc1OC (stereo unspecified)	14.6	16.9	14.0	-19.4	2.0	.
CC1=C(C(=O)NCc2ccccc2)C(c2cccs2)NC(=S)N1 (stereo unspecified)	13.9	5.4	-8.1	-4.6	-5.4	.
Cc1cc(C(=O)NCc2ccco2)c2cc(F)ccc2n1	3.6	-0.1	2.6	7.5	-18.1	.
CC(C)n1cnc2cc(NC(=O)c3ccco3)ccc21	1.9	30.2	1.0	-4.2	-11.0	.
Cc1sc2ccc3sccc3c2[n+]1C	17.5	25.5	43.5*	19.9	3.8	46.0*
N#C/C(C(=O)N1CCCCC1)=C1/N=C(NC(=O)c2ccc(F)cc2)c2ccccc21	13.1	28.9	44.2*	15.2	-15.1	-3.2
S=c1[nH]nc(COc2ccc(Cl)cc2)n1Cc1ccccc1	15.2	3.1	13.9	25.6	5.2	.
O=C(Nc1cccc(C(=O)Nc2cccc(Br)c2)c1)c1ccccc1	27.6	46.3	5.1	12.3	-19.9	.
NC(=O)C1(N2CCCCC2)CCN(c2ccc3nnc(-c4ccccc4)n3n2)CC1	17.4	-18.3	-1.8	0.3	16.4	.
O=C(O)c1ccc(C=NNC(=O)c2cccc3ccccc23)cc1	.	.	.	.	-45.9	.
COc1cc2nc(Cl)nc(N3CCOCC3)c2cc1OC	5.0	3.4	2.8	-11.3	-13.6	.
O=C(Cc1cccs1)N1CCN=C1SCc1ccccc1Cl	-10.4	22.3	40.1*	6.3	.	33.6*
Nc1ncnc(Nc2cccc(C(F)(F)F)c2)n1	16.4	-3.5	7.7	-6.2	42.3	.
SMILES	NALP3 yeast inh	tim23-1 inh	tim10-1 inh	TIM10 inh	PfHsp90 yeast 2	tim10-1 confirm
Cc1ccsc1CN1CC(=O)N(c2c(C)cccc2C)C1=S	29.5	38.9	45.2*	23.5	.	36.2*
O=C(NCCOc1ccccc1F)C1CC(=O)N(Cc2ccccc2)C1 (stereo unspecified)	9.5	10.3	4.9	-2.7	.	.
O=C(Nc1ccc2c(c1)OCO2)c1nn(-c2ccccc2)c(=O)c2ccccc12	12.7	24.8	44.0*	17.7	-13.9	17.4
CN(C(=O)COC(=O)c1cc(NS(=O)(=O)c2cc([N+](=O)[O-])ccc2Cl)ccc1O)C1CCCCC1	16.8	23.2	11.1	15.2	-7.3	.
Cc1c(NC(=S)NC(=O)c2cc3ccccc3o2)c(=O)n(-c2ccccc2)n1C	-1.9	20.4	9.4	9.6	1.7	.
O=C(COC(=O)CCC(=O)c1cccs1)NC1CC1	1.2	25.9	-2.0	1.7	10.3	.
CCN(CC)C(=O)c1cccc2c1C(=O)c1ccccc1-2	-0.2	17.4	29.6	10.3	23.8	.
CCOc1ccccc1N1CCN(C(=S)NCc2ccco2)CC1	11.4	26.2	17.2	10.3	15.3	.
O=C(CSCc1ccccc1Cl)NNC(=S)Nc1ccccc1	23.5	25.6	49.3*	27.8	12.3	43.4*
O=C(COc1ccc(F)cc1)Nc1nc(-c2ccccn2)cs1	43.6	40.8	21.9	-5.7	-11.3	.
O=C(CCc1nnc2ccc(N3CCC4(CC3)OCCO4)nn12)N1CCCCC1	5.1	-5.0	2.1	10.2	11.4	.
COC(=O)c1cccc2c1-c1ccccc1/C2=N\NC(N)=O	12.6	11.6	40.4*	23.0	-14.5	12.1
O=C(c1ccc2nc(-c3ccco3)c(-c3ccco3)nc2c1)N1CCN(c2ccccc2)CC1	30.7	14.7	41.9*	18.7	-44.7	32.6*
CCOC(=O)N1CCN(c2ccc3nnnn3n2)CC1	-0.6	1.4	-16.9	-0.7	-74.6	.
COCCCNC(=S)N/N=C/c1ccc(OC)cc1	10.4	30.0	25.1	27.3	-0.5	.
CC(=O)c1c(C)[nH]c(C(=O)OCC(=O)Nc2ccc(Cl)cc2[N+](=O)[O-])c1C	24.7	18.0	19.1	29.1	-20.4	.
COc1cc(OC)cc(C(=O)NC(=S)NNC(=O)Cc2cccs2)c1	23.5	-38.8	40.3*	14.9	-11.8	10.9
Oc1c(Cl)cc(Cl)cc1CNc1ccc(Br)cn1	-8.8	33.6	54.6*	16.8	-17.0	63.2*
O=[N+]([O-])c1cccnc1NCCNc1ncc(C(F)(F)F)cc1Cl	13.0	38.3	40.9*	16.1	0.1	22.5
Cc1csc(=N)n1-c1ccc(Cl)cc1	12.5	39.8	48.3*	19.0	-9.0	23.4
Cc1c(Cl)cccc1NC(=O)Nc1c(C)n(C)n(-c2ccccc2)c1=O	12.9	4.4	5.4	8.4	12.4	.
Cn1c(SCC(=O)Nc2ccc(Cl)cc2F)nnc1-c1ccco1	22.3	15.0	16.6	-10.5	-7.4	.
O=S(=O)(c1cc(Cl)ccc1Cl)n1cccn1	-36.6	6.1	19.8	21.9	15.4	.
O=c1c2ccccc2nnn1CSc1ccc2c(c1)OCCO2	27.5	40.0	41.8*	20.8	61.8	35.2*
